Assay results from ChEMBL document CHEMBL4513216, “Probing the Open Global Health Chemical Diversity Library for Multistage-Active Starting Points for Next-Generation Antimalarials” (ACS Infect Dis, 2020).
In all, about 69,000 compounds went through this assay and about 8,600 (12%) showed an effect of 50% or more. Only a selection was taken, and strong results are over-represented in it overall.

Tested on: Plasmodium berghei
Experiment: Screen against P. berghei liver stage (PbLuc), transformed with Luciferase, at 10uM
Assay type: functional, HepG2
Conditions: tested at 10 uM

SMILES | INHIBITION [%]
CCCn1cc(NC(=O)c2cccnc2O)ccc1=O | 58.5
CC(CNC(=O)c1ccc(Cl)cc1F)N1CCN(C)CC1 (configuration not stated) | 25
O=C(c1cccnc1)N1CCn2cc(CN3CCCC3)nc2C1 | 31.1
CCc1nn(C)c(Cl)c1CN1CCC(c2cc(O)nc(C)n2)CC1 | 3.96
Cn1nnnc1SCCNC1CCN(c2ccc3c(c2)OCO3)CC1 | 65
Cc1cc(OC(F)F)c(C(=O)N2CC[C@H](O)C2)s1 | 3.58
Cc1cc(C)n(CCC(=O)N2CCCC(c3cc(C(N)=O)[nH]n3)C2)n1 (configuration not stated) | 16.8
Cc1nsc(N2CCN(CC(=O)NCc3ccc(F)cc3)CC2)n1 | 40.9
CN1C(=O)[C@@H]2CC[C@H]1CN(c1ncnc3ccsc13)C2 | -15.1
CC(C)CC(=O)N1CCCC1c1ccsc1 (configuration not stated) | -8.66
CN(CC(=O)N1CCCC1c1noc(C2CC2)n1)Cc1ccccc1 (configuration not stated) | 23.7
Cc1cnn(CC2CCCN2C(=O)c2ccc3[nH]c(=O)[nH]c3c2)c1 (configuration not stated) | 17.5
Cc1cc2n(n1)CC(CNC1CCN(c3ccccn3)CC1)CN2 (configuration not stated) | 31.4
Fc1ccc(Br)c(NCc2nnsc2Cl)c1 | 43.1
CCc1nnc(CS(=O)(=O)c2ccc(C)cc2)n1C | 35.1
O=S(=O)(c1ccc(F)cc1)n1cc(Cl)cn1 | 51
Cc1ccc(NC(=O)c2cnc(N3CCN(C)CC3)nc2C)cc1C | 43.8
FC(F)(F)c1cccc(OC2CCN(Cc3ncc[nH]3)CC2)c1 | 79.7
CCc1nccn1C1CCCN(C(=O)c2cnc3ccccc3n2)C1 (configuration not stated) | 29.2
COc1cc2c(cc1CNC(=O)Cc1ccc(C)nc1)OC(C)C2 (configuration not stated) | -25.3
CC(C)N(Cc1ccc(C#N)cc1)C(=O)Nc1ccncc1 | 44
CC(C)(C)OC(=O)NC1CCC(NC(=O)c2ccc[nH]2)CC1 (configuration not stated) | 12.7
O=C(CSCCN1CCOCC1)N1CCCCCC1 | 44.1

SMILES | INHIBITION [%]
COc1ccc(C(=O)NS(=O)(=O)c2cncc(Br)c2)cc1 | -2.48
COCC1c2c(cnn2C)CCN1Cc1cccc(C)c1 (configuration not stated) | 26.3
CCOC(=O)CCn1cnc2onc(-c3cc(OC)ccc3Cl)c2c1=O | -8.07
CC(C)(C)CC(=O)N1CCC(c2nn(CCN)c3nccnc23)C1 (configuration not stated) | -3.31
COc1ccc2c(c1)Cc1c-2nc(N)c(C#N)c1C1CCOC1 (configuration not stated) | 73.9
CN(C)S(=O)(=O)c1ccc(CNC(=O)c2cn3c(n2)CNCC3)cc1 | 39.9
Cc1ccc(CN2CCCC3(CCCC(=O)N3C)C2)s1 (configuration not stated) | 4.98
CCC(CNC(=O)c1c(C)nn(C)c1OC)Oc1ccccc1 (configuration not stated) | 73.5
COc1cc(CNC(=O)c2cc(S(C)(=O)=O)ccc2C)ccn1 | 1.51
Cc1c(CN2CCCC(C(=O)c3ccc(C(C)(C)C)cc3)C2)cnn1C (configuration not stated) | 89.4
Cn1cc(-c2cnc(N3CCOCC3)nc2)cc1C(=O)NCCC#N | 47.4
CCC(CC)NC(=O)c1cccnc1N1CCCC1c1ccccn1 (configuration not stated) | 25.3
CNC(=O)NC(C)c1nc(-c2ccccc2)c[nH]1 (configuration not stated) | -51.8
COc1cc(CNCC(O)c2ccc(C)cc2)cc2c1OCCO2 (configuration not stated) | 21.8
O=C(c1ccccc1F)N1CCN(c2ccc(-n3cccn3)nn2)CC1 | 0.472
CC(C)NS(=O)(=O)c1cc(C(=O)O)cc(-c2ccccc2F)c1 | -108
CC=C(C)C(=O)NS(=O)(=O)c1ccc(C(F)(F)F)cc1 | 13.2
COc1ccc(CN(Cc2cc(C)no2)C2CC2)cc1 | 92.2
O=C(NCCn1ccnc1-c1cc2n(n1)CCCNC2)c1ccncc1 | 32
N#Cc1ccnc(N2CCN(CC(O)c3ccccc3)CC2)c1 (configuration not stated) | -76.3
CCn1cc(-n2cc3nc(N4CCC(C)CC4)[nH]cc-3c2=O)cn1 | -85.9
CCCc1n[nH]c(C2CN(C(=O)c3cccc4[nH]ncc34)CCO2)n1 (configuration not stated) | 33.3
O=C1NCCCCC1NC(=O)N1CCCc2ccccc21 (configuration not stated) | 34.2

SMILES | INHIBITION [%]
C=C/C=c1\c(=C/C)oc2c(NCc3ccccc3)nc(C)nc12 | 68
Cc1cccc(CN2CCOC3(CCCN(CC(=O)N(C)C)C3)C2)n1 (configuration not stated) | 59.3
CN1CCC(NCC(O)c2cccc(OCc3ccccc3)c2)CC1 (configuration not stated) | 14.9
CC(=O)NC(CC(=O)Nc1ccc(C)cn1)c1ccccc1 (configuration not stated) | 27.6
CCS(=O)(=O)N1CCCn2nnc(Cn3cccc3)c2C1 | 36.5
CCc1cnccc1C(=O)Nc1ccc(C(N)=O)nc1 | 25.1
O=C(Nc1ccc(OC(F)F)cc1)N1CCC(c2nnc[nH]2)CC1 | 63.3
Cc1nc(CN(C)Cc2cnc(N3CCOCC3)s2)no1 | 32.1
CCOc1cc(CNC(=O)CNC(=O)CC2CCCCC2)ccn1 | 6.23
CC(C)(C)c1n[nH]cc1CNC1CCC(C(F)(F)F)CC1 (configuration not stated) | -32.6
CC(C)c1nnc(C2CCN(CC(=O)Nc3cccnc3)CC2)o1 | -39.2
O=C(c1ccncc1F)N1CCCC(c2nccn2CC2CCC2)C1 (configuration not stated) | 36.8
CC(C)C(=O)NC1CC2(CCN(CC(=O)N(C)C)CC2)c2ccccc21 (configuration not stated) | 60.2
CC(=O)OCc1ccc(CN2CCCCCC2c2cc(C)no2)o1 (configuration not stated) | 18.3
O=C(O)c1ccc(S(=O)(=O)Nc2cnn(CC(F)(F)F)c2)cc1 | 72.8
CCc1n[nH]c(C(=O)N2CCC3(CCCN(CCOC)C3=O)C2)c1C (configuration not stated) | 41.2
O=C(CC1CC1)N[C@@H]1CN(Cc2ccncc2)C[C@@H]2CCCO[C@@H]21 | 33.4
O=C(CCN1CCCO1)N1CCCC(CO)(CCCc2ccccc2)C1 (configuration not stated) | -4.56
Cc1ccc(S(=O)(=O)N2CC[C@@H](O)C2)c(F)c1 | 2.25
O=c1[nH]ncn1-c1cccc(C(F)(F)F)c1 | 42.1
Cc1ccc2snc(C(=O)N3CCN(C(=O)NCCC(C)C)CC3)c2c1 | 28.4
Cc1ccc(S(=O)(=O)NC(=O)C2(c3ccc(F)cc3)CCC2)c(C)c1 | 20
Cc1nc(Nc2ncccn2)cc(C2CCCN2C(C)C)n1 (configuration not stated) | -0.902

SMILES | INHIBITION [%]
c1cnc2nc(N3CCCC3c3nnc4n3CCCCC4)ccc2n1 (configuration not stated) | 58.7
O=S(=O)(c1cccs1)N1Cc2nc(CN3CCCC3)oc2C1 | 67.5
COc1ncccc1NC(=O)NC(CCCO)c1ccccc1 (configuration not stated) | 25.4
COc1ccccc1C1CCN(C(=O)CN2C(=O)OC(C)(C)C2=O)CC1 | -140
Cc1cccn2c(CNC(C)CCn3cccn3)cnc12 (configuration not stated) | 32.3
O=c1[nH][nH]c2cn(-c3ccc(F)cc3)c(=O)n12 | 26.6
CC(CN1CCC(CCO)CC1)n1cnc2ccccc21 (configuration not stated) | -0.217
CSCCC(=O)N1CCCN(c2ccccc2C)CC1 | 34.1
O=C1[C@H]2CN(Cc3ccoc3)C[C@H]2CN1CCN1CCCC1 | 3.81
COc1ccc(CN2CCO[C@H]3[C@H](OCCN4CCCC4)CC[C@@H]32)cc1 | 0.618
CCC(=O)N1CCC(NCc2cc(C(F)(F)F)ccc2Cl)C1 (configuration not stated) | 42.6
CC(C(=O)N1CCC(Nc2cccnn2)CC1)n1ccnc1 (configuration not stated) | 23.4
O=C(NC1CC1)N1CCC2(CC1)C(=O)NCCN2Cc1ccccc1 | 30.9
O=C(CC1=CSC2=NCCCN12)N1CCCCCC1c1ccco1 (configuration not stated) | -4.01
Cc1csc(CCNC(=O)N2CCC(C(N)=O)CC2)n1 | 36.9
COc1ccc(COCC(O)CSc2ccc(NC(C)=O)cc2)cc1 (configuration not stated) | 5.75
CN(Cc1cnc2ccccc2c1)C(=O)C(c1ccccc1F)N(C)C (configuration not stated) | 4.64
CCNC(=O)C1CCN(c2cc(-c3ccccc3)nc3cc(C)nn23)C1 (configuration not stated) | 56.5
CN(Cc1cnn(C)c1)C(=O)NCc1ccc2c(c1)OCCO2 | -26.85
Cn1nc(CO)c2c1CCN(c1ncnc3c1CCNCC3)C2 | 26.8
CSCc1noc(-c2ccc(C)c(N3CCNC3=O)c2)n1 | 9.52
O=C(NCc1ccc(F)cc1)N1CCN(CC(O)C2CC2)CC1 (configuration not stated) | 30.8
Cc1c(NCc2ccccc2C#N)cccc1-n1cnnn1 | 62.4

SMILES | INHIBITION [%]
CCn1cnnc1CNC(=O)N1CCN(c2nc(C)c(C)s2)CC1 | 60.5
OC(CN1CCC(c2ccn[nH]2)CC1)c1cccc(C(F)(F)F)c1 (configuration not stated) | -33.9
Cc1nn(C)c2nc(N(C)CCN(C)C3CCCC3)sc12 | 39.9
c1ccc(-c2noc3c2CN(CC2CC2)CC3)cc1 | 2.3
O=C(NCC(Cc1cccc(F)c1)N1CCCC1=O)c1ccc[nH]c1=O (configuration not stated) | 3.88
CCNc1cc2c(nn1)CCN(C(=O)CCc1c(C)noc1C)C2 | 1.78
Cc1nnc(SCC(=O)Nc2csc3nc(=O)c(C)nn23)s1 | 36.3
Cc1ccc(C(=O)NS(=O)(=O)Cc2ccccc2)cc1S(C)(=O)=O | 1.98
CC(C)(CN1C[C@H](Nc2ncccn2)[C@@H](C2CC2)C1)N1CCOCC1 | 2.15
O=C(NCC1CC1)[C@H]1C[C@H]2CN(S(=O)(=O)Cc3ccccc3)C[C@@H]1O2 | 43.2
COc1ccc(C(C)NC(=O)C2CCN(S(C)(=O)=O)CC2)cc1C (configuration not stated) | 68.1
CN(C)CCNC(=O)CCn1ncc2c(Cl)cccc21 | 55.7
CC(=O)N1CCn2cc(CNC(=O)c3cccn3C)nc2C1 | 38.1
O[C@H]1CCN(CCCOc2ccccc2F)C[C@@]12CCCO2 | 33.85
c1cc(CNCc2cccc3c2OCCCO3)cc(Cn2cncn2)c1 | 53.1
c1ccc(CCN2CCN(C3CCOC4(CCOCC4)C3)CC2)cc1 (configuration not stated) | 36.8
CCN(Cc1nonc1C)C(=O)c1cc(C(F)(F)F)nn1C | 29.9
Cc1ccc(-c2c(-c3ccccc3)ncn2CCCN2CCOCC2)o1 | 20.1
CNC(=O)c1ccc(C2CN(C(=O)c3coc(C)n3)CCO2)nc1 (configuration not stated) | -24.1
Cc1noc(C)c1CN1CCC2(CC1)CC(Oc1cccnc1)CO2 (configuration not stated) | 21.6
